From PubChem BioAssay
UGM FP inh = inhibitors of M. tuberculosis UDP-galactopyranose mutase; inhibition, % at 10 µM; P9WIQ1; 0.06% of 320,000 active; purified UGM, fluorescence polarization probe displacement; in the data active means inhibition above about 10%, passing the limit was not always enough
Mtb bLac sens = beta-lactam sensitization of Mtb H37Rv; M. tuberculosis H37Rv growth with meropenem, percent inhibition; inhibition, % at 25 µM; AID 434955; 0.27% of 330,000 active; call rule not given here;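 further: growth measured after seven days incubation then overnight dye step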
FadD28 FP inh = M. tuberculosis FadD28 bisubstrate binding inhibition. inhibition, % at 12.5 µM. 0.22% of 360,000 active. AID 588549. FadD28 bisubstrate probe binding, fluorescence polarization; in the data active means inhibition above about 8.5%, passing the limit was not always enough
Rv3671c inh = inhibitors of M. tuberculosis serine protease Rv3671c. P9WHR9. inhibition, % at 5.96 µM. 0.048% of 320,000 active. AID 2606; in the data active means inhibition above about 38%;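 further: extracellular domain of Rv3671c used as enzyme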
Target sequence (P9WHR9 whole entry, looked up, the tested form may be a part): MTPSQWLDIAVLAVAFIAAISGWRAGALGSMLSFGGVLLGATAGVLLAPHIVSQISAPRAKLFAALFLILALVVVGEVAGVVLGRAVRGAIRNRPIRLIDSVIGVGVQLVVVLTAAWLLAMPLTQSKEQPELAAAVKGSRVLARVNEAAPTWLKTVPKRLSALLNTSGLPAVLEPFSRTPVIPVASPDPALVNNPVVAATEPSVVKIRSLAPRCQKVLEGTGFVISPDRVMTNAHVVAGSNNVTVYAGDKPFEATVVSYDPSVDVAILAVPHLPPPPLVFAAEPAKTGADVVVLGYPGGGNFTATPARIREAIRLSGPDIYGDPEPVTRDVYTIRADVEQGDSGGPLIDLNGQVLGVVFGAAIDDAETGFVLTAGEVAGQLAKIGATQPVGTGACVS
GDH-TPI counter-1 = inhibits GDH-TPI coupling enzymes, artifact for Mtb FBA screen. 1.2% of 360,000 active. inhibition, % at 4.8 µM. AID 588335. GDH-TPI coupled enzyme counterscreen, NADH absorbance; in the data active means inhibition above about 30%
Mtb FBA inh = inhibitors of M. tuberculosis fructose-bisphosphate aldolase; purified M. tuberculosis FBA, fluorescence read-out; AID 588726; P9WQA3; 2.3% of 360,000 active; inhibition, % at 1 µM
Mtb FBA inh conf = confirmation of M. tuberculosis fructose-bisphosphate aldolase inhibitors; shares compounds with Mtb FBA inh; purified M. tuberculosis FBA, fluorescence read-out; inhibition, % at 1 µM; 78% of 5,600 active; AID 651616
GDH-TPI counter-2 = inhibits GDH-TPI coupling enzymes, flagging Mtb FBA hits. shares compounds with Mtb FBA inh. GDH-TPI coupled enzyme counterscreen, fluorescence. inhibition, % at 1 µM. 81% of 5,600 active. AID 652141; in the data active means inhibition above about 10%
Numbers stand for hits. Shown are actives, neighbours in structure and some others; about 3.7% of the full set was active somewhere. Unless noted, no stated cut-off is given here; in the data, active means inhibition above about 27%; inactive means the rest.

`Cc1cc(OCC(=O)N2CCOCC2)cc2oc(=O)c3ccccc3c12` gave UGM FP inh inactive, Mtb bLac sens inactive, FadD28 FP inh inactive, Rv3671c inh inactive, GDH-TPI counter-1 inactive, Mtb FBA inh 54, Mtb FBA inh conf 70 and GDH-TPI counter-2 45.
Screening Cc1cc(C)c2c(N)c3ccccc3nc2n1 returned UGM FP inh inactive, Mtb bLac sens inactive, FadD28 FP inh inactive, Rv3671c inh inactive, GDH-TPI counter-1 inactive, Mtb FBA inh 70, Mtb FBA inh conf 181 and GDH-TPI counter-2 143.
O=C1CCc2cccc(O)c2N1 was read as FadD28 FP inh inactive, GDH-TPI counter-1 inactive and Mtb FBA inh inactive.
For Cc1ccc(C)c(S(=O)(=O)C(C#N)c2nc3ccccc3nc2N2CCCC2)c1 (stereo not drawn) the results were UGM FP inh inactive, Mtb bLac sens inactive, FadD28 FP inh inactive, Rv3671c inh inactive, GDH-TPI counter-1 inactive and Mtb FBA inh inactive.
NC(c1ccc(F)c(F)c1)c1nc(-c2cc(F)cc(F)c2)cs1 (stereo not drawn) was read as FadD28 FP inh inactive, GDH-TPI counter-1 inactive and Mtb FBA inh inactive.
C=CCc1c(C)nc2cc(-c3ccc(C)cc3)[nH]n2c1=O was read as UGM FP inh inactive, Mtb bLac sens inactive, FadD28 FP inh inactive, Rv3671c inh inactive, GDH-TPI counter-1 inactive, Mtb FBA inh 26.9, Mtb FBA inh conf active and GDH-TPI counter-2 active.
`CCCCc1cc(=O)oc2cc(C)cc(OC(C)C(=O)NCc3ccccn3)c12` (stereo not drawn) gave UGM FP inh inactive, Mtb bLac sens inactive, FadD28 FP inh inactive, Rv3671c inh inactive, GDH-TPI counter-1 inactive, Mtb FBA inh 63, Mtb FBA inh conf 153 and GDH-TPI counter-2 122.
Screening CCc1nc2ccc(C(=O)N3CCN(C(=O)c4ccco4)CC3)cn2c1N(C)C(=O)Nc1ccccc1OC returned FadD28 FP inh inactive, GDH-TPI counter-1 inactive and Mtb FBA inh inactive.
NC(=O)c1cccc(-c2ccnc3c2CC(C(=O)Nc2cccc(C(F)(F)F)c2)O3)c1 (stereo not drawn) was read as FadD28 FP inh inactive, GDH-TPI counter-1 inactive and Mtb FBA inh inactive.
Screening CCOC(=O)N1CCN(C(=O)c2cn(C)c(=O)c3c2c2ccccc2n3C)CC1 returned UGM FP inh inactive, Mtb bLac sens inactive, FadD28 FP inh inactive, Rv3671c inh inactive, GDH-TPI counter-1 inactive, Mtb FBA inh 40.5, Mtb FBA inh conf 128.4 and GDH-TPI counter-2 107.5.
Screening Cc1c(C)c2ccc(OC(C)C(=O)NCCCn3ccnc3)c(C)c2oc1=O (stereo not drawn) returned UGM FP inh inactive, Mtb bLac sens inactive, FadD28 FP inh inactive, Rv3671c inh inactive, GDH-TPI counter-1 inactive, Mtb FBA inh 55, Mtb FBA inh conf 67 and GDH-TPI counter-2 51.
For CC1=NN(C(N)=S)C(=O)C1N=Nc1ccccc1O (stereo not drawn) the results were UGM FP inh inactive, Mtb bLac sens inactive, FadD28 FP inh inactive, Rv3671c inh inactive, GDH-TPI counter-1 inactive and Mtb FBA inh inactive.
